Data: PubChem BioAssay (Tox21)
Results filed as inconclusive are left out. Activity calls are given as the source filed them. Unless noted, the call rests on the fitted dose curve; in most records, active means well fitted curve in the direction sought with a large enough effect in the repeat runs; inconclusive means weak or mixed curves; inactive means flat fitted curve, though single readings scatter.

System: not listed separately
Assay: qHTS assay to test for compound auto fluorescence at 535 nm (green) in HepG2 cell free culture (AID 720686)
Conditions: Cell-free medium, green autofluorescence 485/535 nm; series mostly up to 46 µM; fluorescence, % of fluorescein control: at the top concentration
On the % scale 0 is the no-effect control and ±100 the full control effect.

Row | Compound | fluorescence, % of fluorescein control | outcome
1 | NS(=O)(=O)c1cc2c(cc1Cl)NC(C1CC3C=CC1C3)NS2(=O)=O (configuration not stated) | 0.0003% (inactive) | 
2 | OCCOc1ccc(OCCO)cc1 | -0.0209% [at 95.7 µM] (inactive) | 
3 | COC(C)(C)CCCC(C)CC=O (configuration not stated) | 0.0944% [at 91.3 µM] (inactive) | 
4 | CCOC(=O)CCC(C)=O | 0.047% [at 91.3 µM] (inactive) | 
5 | NC(=O)COCCN1CCN(C(c2ccccc2)c2ccc(Cl)cc2)CC1 (configuration not stated) | -0.03% (inactive) | 
6 | C=CCCCCCCCCC=O | -0.0011% [at 91.3 µM] (inactive) | 
7 | CC[N+](C)(C)c1cccc(O)c1 | -0.0844% [at 18.6 µM] (inactive) | 
8 | O=C(O)CCCc1ccccc1 | 0.0753% (inactive) | 
9 | CC(=O)c1ccccc1O | -0.0558% [at 91.3 µM] (inactive) | 
10 | Cc1cccn2c(=O)c(-c3nnn[nH]3)cnc12 | -0.0168% (inactive) | 
11 | c1ccc([C@H]2CN3CCSC3=N2)cc1 | -0.0078% (inactive) | 
12 | CC(C[N+](C)(C)C)OC(N)=O (configuration not stated) | -0.0291% (inactive) | 
13 | CCCCCCCCS(=O)(=O)Cl | -0.0292% [at 91.3 µM] (inactive) | 
14 | O=[N+]([O-])c1ccc(F)cc1F | 0.0112% [at 91.3 µM] (inactive) | 
15 | CC(=O)OCC(=O)[C@@]1(O)CCC2C3CCC4=CC(=O)CC[C@]4(C)C3[C@@H](O)C[C@@]21C (some centres not stated) | -0.0365% (inactive) | 
16 | COC(=O)c1c(Cl)c(Cl)c(C(=O)OC)c(Cl)c1Cl |  | inactive
17 | O=C1CCCC(=O)C1 | -0.0349% [at 91.3 µM] (inactive) | 

Row | Compound | fluorescence, % of fluorescein control | outcome
18 | CCOC(=O)c1ccc(C)cc1 | -0.0874% [at 91.3 µM] (inactive) | 
19 | CC1(C)C(O)C(C)(C)C1O (configuration not stated) | -0.013% [at 91.3 µM] (inactive) | 
20 | CC/C=C\CC/C=C/C(OCC)OCC | -0.0879% [at 91.3 µM] (inactive) | 
21 | COc1c(N2C[C@@H]3CCCN[C@@H]3C2)c(F)cc2c(=O)c(C(=O)O)cn(C3CC3)c12 |  | inactive
22 | COC(=O)[C@@H](N)Cc1ccc(O)c(O)c1 | -0.0249% (inactive) | 
23 | CCN1CCC[C@H]1CNC(=O)c1c(O)c(Cl)cc(Cl)c1OC | 0.0264% (inactive) | 
24 | C1CN(CCOCCN2CCOCC2)CCO1 | -0.0084% [at 91.3 µM] (inactive) | 
25 | COc1nc(N)nc2c1ncn2[C@@H]1O[C@H](CO)[C@@H](O)[C@@H]1O | -0.0067% (inactive) | 
26 | CCOC(C)(C)C | 0.0041% [at 95.7 µM] (inactive) | 
27 | C=CCS(=O)(=O)O | -0.0153% [at 91.3 µM] (inactive) | 
28 | Oc1ccc(C2CNCCc3c2cc(O)c(O)c3Cl)cc1 (configuration not stated) | 0.0324% (inactive) | 
29 | O=C(O)COc1nn(Cc2ccccc2)c2ccccc12 | 0.0322% (inactive) | 
30 | CC(C)NCC(O)c1ccc(NS(C)(=O)=O)cc1 (configuration not stated) |  | inactive
31 | CO[Si](CCCOCC1CO1)(OC)OC (configuration not stated) |  | inactive
32 | CCSC(=O)N(CC(C)C)CC(C)C | 0.0913% [at 91.3 µM] (inactive) | 
33 | NC(=O)c1ccc([N+](=O)[O-])cc1 | 0.124% [at 91.3 µM] (inactive) | 
34 | CCCN1CCCC[C@H]1C(=O)Nc1c(C)cccc1C | 0.0968% (inactive) | 

System: not listed separately
Assay: qHTS assay to test for compound auto fluorescence at 460 nm (blue) in HepG2 cells (AID 720687)
Conditions: autofluorescence 405/460 nm, 1 h; series mostly up to 46 µM; fluorescence, % of fluorescent control: at the top concentration
Procedure, shortened: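 Blue-channel autofluorescence (Ex/Em 405/460 nm, triamterene-equivalent) was measured after 1 hr compound exposure at 37 C, 5% CO2. Cells were HepG2, plated overnight at 37 C in MEM plus 10% FBS.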

Row | Compound | fluorescence, % of fluorescent control | outcome
35 | C[N+](C)(C)CCCCCC[N+](C)(C)C | -0.101% (inactive) | 
36 | COC(C)(C)CCCC(C)CC=O (configuration not stated) | 0.0094% [at 91.3 µM] (inactive) | 
37 | NC(=O)COCCN1CCN(C(c2ccccc2)c2ccc(Cl)cc2)CC1 (configuration not stated) | -0.14% (inactive) | 
38 | C=CCCCCCCCCC=O | -0.0657% [at 91.3 µM] (inactive) | 
39 | NS(=O)(=O)c1ccc(C(=O)O)cc1 | -0.142% (inactive) | 
40 | CC[N+](C)(C)c1cccc(O)c1 | 0.0536% [at 18.6 µM] (inactive) | 
41 | O=C(O)CCCc1ccccc1 | -0.014% (inactive) | 
42 | Cc1cccn2c(=O)c(-c3nnn[nH]3)cnc12 | 4.29% (inactive) | 
43 | CC(C[N+](C)(C)C)OC(N)=O (configuration not stated) | -0.0584% (inactive) | 
44 | CCCCCCCCS(=O)(=O)Cl | -0.0191% [at 91.3 µM] (inactive) | 
45 | O=[N+]([O-])c1ccc(F)cc1F | 0.0176% [at 91.3 µM] (inactive) | 
46 | CC(=O)OCC(=O)[C@@]1(O)CCC2C3CCC4=CC(=O)CC[C@]4(C)C3[C@@H](O)C[C@@]21C (some centres not stated) | 0.0179% (inactive) | 
47 | COC(=O)c1c(Cl)c(Cl)c(C(=O)OC)c(Cl)c1Cl |  | inactive
48 | O=C1CCCC(=O)C1 | 0.701% [at 91.3 µM] (inactive) | 
49 | CCOC(=O)c1ccc(C)cc1 | 0.0444% [at 91.3 µM] (inactive) | 
50 | O=C(CCCN1CCN(c2ccccn2)CC1)c1ccc(F)cc1 | 0.119% (inactive) | 
51 | COC(=O)[C@@H](N)Cc1ccc(O)c(O)c1 | 0.029% (inactive) | 
52 | CCN1CCC[C@H]1CNC(=O)c1c(O)c(Cl)cc(Cl)c1OC | -0.0419% (inactive) | 
53 | OC(CCN1CCCCC1)(c1ccccc1)C1CC2C=CC1C2 (configuration not stated) |  | inactive
54 | C1CN(CCOCCN2CCOCC2)CCO1 | -0.0879% [at 91.3 µM] (inactive) | 
55 | COc1nc(N)nc2c1ncn2[C@@H]1O[C@H](CO)[C@@H](O)[C@@H]1O | 0.0031% (inactive) | 
56 | CCOC(C)(C)C | -0.0421% [at 95.7 µM] (inactive) | 
57 | C=CCS(=O)(=O)O | -0.225% [at 91.3 µM] (inactive) | 
58 | CC(C)CNCC(C)C | 0.0374% [at 91.3 µM] (inactive) | 
59 | Oc1ccc(C2CNCCc3c2cc(O)c(O)c3Cl)cc1 (configuration not stated) | -0.0018% (inactive) | 
60 | O=C(O)COc1nn(Cc2ccccc2)c2ccccc12 | -0.116% (inactive) | 
61 | CC(C)NCC(O)c1ccc(NS(C)(=O)=O)cc1 (configuration not stated) |  | inactive
62 | CO[Si](CCCOCC1CO1)(OC)OC (configuration not stated) |  | inactive
63 | NC(=O)c1ccc([N+](=O)[O-])cc1 | -0.152% [at 91.3 µM] (inactive) | 
64 | CCCN1CCCC[C@H]1C(=O)Nc1c(C)cccc1C | 0.0367% (inactive) | 

Biological target: Glucocorticoid receptor (Homo sapiens) (UniProt P04150)
Sequence (P04150 whole entry, looked up): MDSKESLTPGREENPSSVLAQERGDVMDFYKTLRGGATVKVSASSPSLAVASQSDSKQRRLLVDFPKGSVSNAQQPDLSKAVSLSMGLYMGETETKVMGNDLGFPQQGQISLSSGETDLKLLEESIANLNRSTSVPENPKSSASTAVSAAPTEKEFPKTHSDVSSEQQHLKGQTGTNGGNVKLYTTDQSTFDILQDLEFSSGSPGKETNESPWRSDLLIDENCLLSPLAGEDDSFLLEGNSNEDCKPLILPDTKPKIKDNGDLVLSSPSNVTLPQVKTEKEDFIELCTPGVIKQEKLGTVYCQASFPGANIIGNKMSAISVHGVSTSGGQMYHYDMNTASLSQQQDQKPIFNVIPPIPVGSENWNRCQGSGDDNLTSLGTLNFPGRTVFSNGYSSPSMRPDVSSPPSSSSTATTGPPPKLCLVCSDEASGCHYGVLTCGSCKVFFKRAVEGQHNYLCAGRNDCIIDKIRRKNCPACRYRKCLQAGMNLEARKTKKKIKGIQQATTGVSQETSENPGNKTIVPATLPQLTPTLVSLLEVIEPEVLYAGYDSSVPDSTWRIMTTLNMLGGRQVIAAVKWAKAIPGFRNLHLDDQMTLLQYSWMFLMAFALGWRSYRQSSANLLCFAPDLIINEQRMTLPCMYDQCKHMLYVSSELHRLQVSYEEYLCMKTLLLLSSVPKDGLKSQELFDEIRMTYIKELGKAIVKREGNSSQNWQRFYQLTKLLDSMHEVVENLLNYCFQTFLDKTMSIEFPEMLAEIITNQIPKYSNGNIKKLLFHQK
Assay: qHTS assay to identify small molecule agonists of the glucocorticoid receptor (GR) signaling pathway (AID 720691; active means well fitted activation curve with a large enough effect in the signal ratio in the repeat runs, not every such curve was filed as active; the % refers to the signal ratio; further: potency means the concentration at half of the fitted maximal effect)
Conditions: GR-bla HeLa, beta-lactamase reporter ratio, 18 h; series mostly up to 62.4 µM; activation: at the top concentration
Procedure, shortened: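 HeLa GR-bla reporter line; cells pre-incubated 4 h, compound in DMSO 18 h at 37 C; LiveBLAzer B/G FRET substrate 2 h RT; fluorescence intensity read-out.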

Row | Compound | activation | Potency
65 | NS(=O)(=O)c1cc2c(cc1Cl)NC(C1CC3C=CC1C3)NS2(=O)=O (configuration not stated) | 0.141% (inactive) | 
66 | OCCOc1ccc(OCCO)cc1 | -1.21% [at 79.2 µM] (inactive) | 
67 | COC(C)(C)CCCC(C)CC=O (configuration not stated) | 0.222% (inactive) | 
68 | CCOC(=O)CCC(C)=O | 0.648% (inactive) | 
69 | NC(=O)COCCN1CCN(C(c2ccccc2)c2ccc(Cl)cc2)CC1 (configuration not stated) | -0.606% (inactive) | 
70 | C=CCCCCCCCCC=O | -3.64% (inactive) | 
71 | NS(=O)(=O)c1ccc(C(=O)O)cc1 | -0.294% (inactive) | 
72 | O=C(O)CCCc1ccccc1 | -0.0057% (inactive) | 
73 | Cc1cccn2c(=O)c(-c3nnn[nH]3)cnc12 | -0.11% (inactive) | 
74 | c1ccc([C@H]2CN3CCSC3=N2)cc1 | 0.645% (inactive) | 
75 | CC(C[N+](C)(C)C)OC(N)=O (configuration not stated) | 0.975% (inactive) | 
76 | CCCCCCCCS(=O)(=O)Cl | -1.98% [at 79.2 µM] (inactive) | 
77 | CC(=O)OCC(=O)[C@@]1(O)CCC2C3CCC4=CC(=O)CC[C@]4(C)C3[C@@H](O)C[C@@]21C (some centres not stated) |  | 134 nM (active)
78 | COC(=O)c1c(Cl)c(Cl)c(C(=O)OC)c(Cl)c1Cl |  | inactive
79 | O=C1CCCC(=O)C1 | -0.864% (inactive) | 
80 | CCOC(=O)c1ccc(C)cc1 | 1.09% (inactive) | 
81 | CC1(C)C(O)C(C)(C)C1O (configuration not stated) | -2.28% (inactive) | 
82 | CC/C=C\CC/C=C/C(OCC)OCC | 6.64% (inactive) | 
83 | OC(CCN1CCCCC1)(c1ccccc1)C1CC2C=CC1C2 (configuration not stated) |  | inactive
84 | C1CN(CCOCCN2CCOCC2)CCO1 | -2.14% (inactive) | 
85 | COc1nc(N)nc2c1ncn2[C@@H]1O[C@H](CO)[C@@H](O)[C@@H]1O | -1.35% (inactive) | 
86 | C=CCS(=O)(=O)O | 2.96% (inactive) | 
87 | Oc1ccc(C2CNCCc3c2cc(O)c(O)c3Cl)cc1 (configuration not stated) | 0.289% (inactive) | 
88 | O=C(O)COc1nn(Cc2ccccc2)c2ccccc12 | -1.96% (inactive) | 
89 | CC(C)NCC(O)c1ccc(NS(C)(=O)=O)cc1 (configuration not stated) |  | inactive
90 | CO[Si](CCCOCC1CO1)(OC)OC (configuration not stated) |  | inactive
91 | CCSC(=O)N(CC(C)C)CC(C)C | -0.759% (inactive) | 
92 | NC(=O)c1ccc([N+](=O)[O-])cc1 | 1% (inactive) | 
